PubChem BioAssay
Records with an inconclusive call do not appear. Activity calls are given as the source filed them.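 The calls were made as follows, unless noted: active = cell viability at or below a set limit in both duplicate runs, the limit being the all-compound median minus 4 SD (cut at about 23% in these data, passing the limit was not always enough); inconclusive = no clear call, values can overlap the other calls; inactive = the rest.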

Assays:
[1] = Her2 expression decrease, cell viability multiplex – SKBR3 breast tumor cells, AlphaScreen, ATP viability, primary screen (AID 461;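 active = Her2 level under about 52% in both replicate screens, with viability over 70% of control, limit read from the data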;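 as to Her2 level: lower value means less Her2 protein in the cells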;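 as to viability: percent of carrier control wells set as 100% viability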); details: SKBR3 Her2 protein level, 18-24 h, measured here: SKBR3 viability, ATP luminescence, at 10 µM
[2] = molecular target: Receptor tyrosine-protein kinase erbB-2 (Homo sapiens) (UniProt P04626); experiment: as above; details: 18-24 h, at 10 µM, stronger effect = lower value
[3] = reduced viability of SK-BR-3 breast cancer cells – cell-based, 24 h, human, pilot screen (AID 572;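 active = viability at or below 10% of carrier control in both of two separate runs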;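 also: compound exposure lasted between 18 and 24 h rather than exactly 24 h; 100% = carrier-treated control wells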); details: SK-BR-3 viability, CellTiter-Glo luminescence, at 10 µM, stronger effect = lower value
[4] = HUVEC growth inhibition – cell-based, human, primary screen (AID 575;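 active = viability at or below 30% in both replicate assays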;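 also: 100% = median of untreated cell wells with 0.1% DMSO on each plate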); details: HUVEC proliferation, CellTiter-Glo luminescence, 72 h; at 10 µM; stronger effect = lower value
[5] = H69AR cell proliferation blockers – human, duplicate replicates, primary screen (AID 580;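 active = viability at or under a set limit in both replicates, limit being median viability minus 3 SD, cut at about 48% in these data, passing the limit was not always enough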;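 also: 100% = mean luminescence of untreated wells and 0% = no signal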); details: H69AR lung tumor cells viability, ATP luminescence, 72 h; at 10 µM; stronger effect = lower value
[6] = MRP1 drug-resistance reversers in H69AR cells – cell-based, doxorubicin co-treatment, pilot screen (AID 601;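 active = viability loss from added drug above about 55%, and viability with drug at most 40%, in both replicates, limit read from the data, passing the limit was not always enough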); details: CellTiter-Glo, 72 h, at 10 µM; for differential viability (reversal): stronger effect = higher value
[7] = yeast transport mutant growth inhibition pilot in 384-well plates, post-Golgi transport modulator project (AID 636; in the data active = inhibition above about 31%); details: absorbance 615 nm, about 18 h, stronger effect = higher value
[8] = growth suppression of yeast trafficking mutant, preliminary HTS, modulators of trafficking downstream of Golgi apparatus project, 1536-format plate, OD 615 nm (AID 637; in the data active = inhibition above about 30%); details: yeast transport mutant growth, absorbance 615 nm, 18 h; stronger effect = higher value
[9] = S. cerevisiae growth inhibition in permissive medium (OD615), pilot counter-assay for S. cerevisiae lifespan shortening project, permissive growth control (AID 705;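 active = growth inhibition above 25% in both replicates, a cutoff set 3 SD above the mean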); details: OD615, 24 h, at 10 µM, stronger effect = higher value
[10] = S. cerevisiae growth inhibition in restrictive medium, OD615, pilot screen, restrictive growth control, yeast lifespan reduction project (AID 706;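 active = growth inhibition above a set limit, 3 SD over mean compound inhibition, in both replicates, cut at about 43% in these data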;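 also: modified DeaD lifespan yeast strain shifted to restrictive glucose medium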); details: OD615, 48 h, at 10 µM, stronger effect = higher value
[11] = doxorubicin toxicity protection in MRP-1 cells – H69AR cells, CellTiter-Glo, duplicate, MRP-1 activator project, pilot screen (AID 807;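 active = viability increase at or above a cutoff of the median across tested compounds plus 3 SD, cut at about 8.5% in these data, passing the limit was not always enough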;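 also: compound pretreatment 18-22 h then 72 h combined with doxorubicin; 0% = doxorubicin alone and 100% = vehicle without doxorubicin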); details: H69AR viability with doxorubicin, CellTiter-Glo luminescence; at 10 µM; stronger effect = higher value
[12] = viability of HCT116 without oncogenic beta-catenin – human colon tumor cells, pilot screen (AID 823); details: HCT116 beta-catenin knockout viability, CellTiter-Glo, 60 h; at 10 µM; stronger effect = lower value;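 also: 0% = wells killed by 20 µM Hyamine and 100% = untreated DMSO cell wells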
[13] = viability of PTEN-null HCT116 cells – cell-based, HCT116 clonal line, CellTiter-Glo, pilot screen (AID 824;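 active = viability at or below 27.92% in each of two runs, the all-compound median minus 4 SD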;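 also: 0% = 20 µM Hyamine control and 100% = vehicle cell control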); details: HCT116 PTEN-deleted viability, 60 h, at 10 µM, stronger effect = lower value
[14] = RAM pathway blockade in budding yeast – dse1pr::URA3 reporter, 5-FOA selection, pilot screen (AID 869;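 active = inhibition over a set limit, the all-compound mean plus 3 SD, in both replicate runs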;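 also: 0% = DMSO wells with no growth and 100% = 10 µM 1-NA-PP1 with full growth; RAM network block rescues cells from 5-FOA so hits raise OD615 growth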); details: S. cerevisiae dse1pr::URA3 5-FOA growth, OD615, 2 d; at 10 µM; stronger effect = higher value; strain carries analog-sensitive mutant Cbk1 kinase
[15] = RAM signaling pathway blockade in yeast – S. cerevisiae, Pdr1DBD-CYC8 efflux-inhibited sensitized strain, primary screen (AID 1298;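 active = RAM network inhibition above 8.4% in each of two replicates, 3 SD over the compound average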;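 also: 0% = DMSO untreated cells without growth and 100% = 10 µM 1-NA-PP1 full growth; higher means more yeast growth rescued from 5-FOA killing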); details: S. cerevisiae cbk1-as DSE1-URA3 strain, 5-FOA growth OD615, 2 d; at 50 µM; stronger effect = higher value
[16] = H69AR cells + 2 uM doxorubicin, measured here: viability with 2 uM doxorubicin, stronger effect = lower value
[17] = H69AR cells, compound alone cytotoxicity

Chain of Receptor tyrosine-protein kinase erbB-2 (Homo sapiens) (P04626 whole entry, looked up): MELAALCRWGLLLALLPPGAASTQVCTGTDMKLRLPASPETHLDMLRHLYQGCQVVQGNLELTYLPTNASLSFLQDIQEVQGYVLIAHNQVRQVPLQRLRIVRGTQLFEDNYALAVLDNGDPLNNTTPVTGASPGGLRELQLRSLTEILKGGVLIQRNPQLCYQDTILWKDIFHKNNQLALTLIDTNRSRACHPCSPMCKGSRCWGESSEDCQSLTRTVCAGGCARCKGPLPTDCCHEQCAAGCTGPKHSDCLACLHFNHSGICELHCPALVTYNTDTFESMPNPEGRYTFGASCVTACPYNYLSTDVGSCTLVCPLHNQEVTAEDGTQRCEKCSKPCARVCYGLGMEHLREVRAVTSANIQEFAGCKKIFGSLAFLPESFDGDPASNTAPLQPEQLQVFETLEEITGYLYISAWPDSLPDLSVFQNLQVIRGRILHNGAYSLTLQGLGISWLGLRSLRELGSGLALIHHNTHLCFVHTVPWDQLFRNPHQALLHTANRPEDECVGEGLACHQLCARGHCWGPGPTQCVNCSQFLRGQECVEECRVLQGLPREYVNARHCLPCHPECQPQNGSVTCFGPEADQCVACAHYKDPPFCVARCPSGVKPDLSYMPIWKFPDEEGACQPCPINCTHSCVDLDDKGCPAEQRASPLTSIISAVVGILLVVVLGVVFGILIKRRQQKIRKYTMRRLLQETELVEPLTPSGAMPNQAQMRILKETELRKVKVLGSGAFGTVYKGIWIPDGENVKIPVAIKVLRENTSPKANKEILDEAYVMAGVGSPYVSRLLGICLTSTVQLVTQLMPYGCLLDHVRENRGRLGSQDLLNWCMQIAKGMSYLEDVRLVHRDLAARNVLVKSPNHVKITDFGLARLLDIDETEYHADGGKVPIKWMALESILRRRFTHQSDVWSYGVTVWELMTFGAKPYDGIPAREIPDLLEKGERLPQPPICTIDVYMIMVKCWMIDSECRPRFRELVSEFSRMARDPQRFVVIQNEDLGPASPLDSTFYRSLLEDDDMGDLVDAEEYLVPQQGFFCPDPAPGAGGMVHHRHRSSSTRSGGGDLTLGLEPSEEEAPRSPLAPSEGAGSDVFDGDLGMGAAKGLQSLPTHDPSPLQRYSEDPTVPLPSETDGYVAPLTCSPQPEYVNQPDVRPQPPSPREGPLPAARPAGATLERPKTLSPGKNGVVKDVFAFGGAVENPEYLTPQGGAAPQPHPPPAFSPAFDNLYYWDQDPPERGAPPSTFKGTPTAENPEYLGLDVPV

Compound	viability [1] [%]	Her2 level [2]	viability [3]	viability [4]	viability [5]	differential viability (reversal) ([6]; H69AR cells + 2 uM doxorubicin)	viability [6, 16] [%]	viability [6, 17] [%]	inhibition [7]	inhibition [8]	growth inhibition [9]	growth inhibition [10]	viability increase [11]	viability [12]	viability [13]	inhibition [14]	RAM network inhibition [15]
CCOc1ccc(N(CC(=O)NCc2ccco2)S(=O)(=O)c2ccc(OC)c(OC)c2)cc1	79	85% (inactive)	79% (inactive)	89.3% (inactive)	83.7% (inactive)	0.495% (inactive)	83.2	83.7	-3.51% (inactive)	-6.5% (inactive)	-3.81% (inactive)	-16.6% (inactive)	-4.63% (inactive)	94.7% (inactive)	90.4% (inactive)	2.28% (inactive)	2.74% (inactive)
O=C(Cn1nc(Cc2cccnc2)c2ccccc2c1=O)NCC1CCCO1 (stereo not given)	122	111% (inactive)	122% (inactive)	99.2% (inactive)	92.2% (inactive)	-3.21% (inactive)	95.4	92.2	-3.33% (inactive)	3.5% (inactive)	-1.69% (inactive)	6.33% (inactive)	-1.12% (inactive)	105% (inactive)	99.1% (inactive)	1.01% (inactive)	5.65% (inactive)
CCCOC(=O)c1[nH]c2c(c1C)C(=O)CC(c1cc(OC)c(OC)c(OC)c1)C2 (stereo not given)	89	79% (inactive)	89% (inactive)	88.7% (inactive)	74.2% (inactive)	9.54% (inactive)	64.6	74.2	-0.26% (inactive)	-4% (inactive)	-16.2% (inactive)	-14.6% (inactive)	1.98% (inactive)	48.1% (inactive)	61.2% (inactive)	2.23% (inactive)	5.86% (inactive)
CC1CCN(C(=O)CSc2nc3c(cnn3-c3ccccc3)c(=O)[nH]2)CC1	82.5	92% (inactive)	82.5% (inactive)	72.1% (inactive)	72% (inactive)	7.54% (inactive)	64.4	72	-0.64% (inactive)	1.67% (inactive)	-6.1% (inactive)	-4.26% (inactive)	-3.8% (inactive)	98.3% (inactive)	91.1% (inactive)	1.47% (inactive)	6.5% (inactive)
CC(=O)c1sc(NC(=O)C2COc3ccccc3O2)nc1C (stereo not given)	102	97.5% (inactive)	102% (inactive)	80.7% (inactive)	89.2% (inactive)	11.4% (inactive)	77.8	89.2	4.1% (inactive)	3.5% (inactive)	-8.75% (inactive)	-3.37% (inactive)	-1.12% (inactive)	99.4% (inactive)	99% (inactive)	0.05% (inactive)	-0.31% (inactive)
O=C(Cn1cc2c(n1)CCCCC2)N1CCc2ccccc2C1	116	114% (inactive)	116% (inactive)	95% (inactive)	92.9% (inactive)	3.17% (inactive)	89.8	92.9	-2.18% (inactive)	-3% (inactive)	7.48% (inactive)	10.6% (inactive)	1.54% (inactive)	86.2% (inactive)	84.7% (inactive)	1.98% (inactive)	6.93% (inactive)
COc1cccc(C2C3=C(N=C4SCC(=O)N42)c2ccccc2CC3)c1OC (stereo not given)	103	115% (inactive)	103% (inactive)	65.7% (inactive)	98.2% (inactive)	19.8% (inactive)	78.4	98.2	-1.69% (inactive)	-6.83% (inactive)	-15.1% (inactive)	-9.8% (inactive)	-1.55% (inactive)	65.8% (inactive)	68.5% (inactive)	0.915% (inactive)	5.99% (inactive)
CCCCn1c(CNC(=O)CCC)nc2ccccc21	116	102% (inactive)	116% (inactive)	87.8% (inactive)	91.8% (inactive)	3.83% (inactive)	87.9	91.8	-5.2% (inactive)	-4.67% (inactive)	-9.17% (inactive)	-13.8% (inactive)	-2.97% (inactive)	104% (inactive)	100% (inactive)	-0.485% (inactive)	1.51% (inactive)
COc1ccc(CNC(=O)c2ccc(CN3CCOCC3)cc2)cc1	116	93.5% (inactive)	116% (inactive)	99.8% (inactive)	92.1% (inactive)	12.5% (inactive)	79.6	92.1	-4% (inactive)	4.52% (inactive)	-8.78% (inactive)	-16.6% (inactive)	-0.28% (inactive)	96.4% (inactive)	105% (inactive)	1.33% (inactive)	0.16% (inactive)
CC1Cc2nc(SCC(N)=O)n(Cc3ccccc3)c(=O)c2S1 (stereo not given)	88.5	100% (inactive)	88.5% (inactive)	93.7% (inactive)	88.3% (inactive)	8.68% (inactive)	79.6	88.3	-3.6% (inactive)	-4.67% (inactive)	-18.9% (inactive)	-26.3% (inactive)	-1.84% (inactive)	95.3% (inactive)	90.9% (inactive)	1.32% (inactive)	1.84% (inactive)
